This is a sample that favours compounds with a hit; in the whole collection about 3.8% have one here.
rRNA inh HTS – inhibitors of bacterial rRNA selective over humanized ribosomes. E. coli WT GFP vs humanized-ribosome RFP mutants, fluorescence, 24 h; hits give low values; DMSO median 0, no signal -100. GFP signal change (wild-type ribosome), % (concentration not given with the values). 350,000 tested, 1.6% active;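 active = significant combined selectivity score with lowered wild-type GFP, culture density cut under 30%, mutant RFP and density less affected; inactive = any of these conditions unmet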
ADAM10 inh – ADAM10 inhibition, QFRET primary screen; inhibition, % at 7 µM; recombinant ADAM10, EDANS/DABCYL FRET peptide cleavage, 3 h; AID 720582; O14672; 370,000 tested, 0.62% active;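 active = inhibition above a per-campaign cutoff equal to the mean of compounds falling between control-based bounds plus 3 SD, cut at about 20% in these data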;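 note: 0% = DMSO wells while the 100% control is not disclosed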
proKLK7 act – activators of human kallikrein-7 zymogen; P49862; purified proKLK7, EDANS-DABCYL substrate fluorescence; 100% is mature enzyme control, 0% vehicle; activation, % at 7 µM; 370,000 tested, 0.9% active;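 active = activation above the mean of all tested compounds plus 3 SD, computed per campaign excluding outliers beyond control limits, cut at about 13% in these data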
ADAM17 inh – inhibitors of human ADAM17. recombinant ADAM17, EDANS/DABCYL FRET peptide cleavage. inhibition, % at 6.95 µM. 370,000 tested, 0.83% active. AID 720648;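 active = inhibition above the mean of compounds lying between control limits plus 3 SD, set per campaign, cut at about 8.5% in these data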;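 note: 0% = DMSO-only wells as the low control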
Target sequence (P78536 215-824 limits assumed): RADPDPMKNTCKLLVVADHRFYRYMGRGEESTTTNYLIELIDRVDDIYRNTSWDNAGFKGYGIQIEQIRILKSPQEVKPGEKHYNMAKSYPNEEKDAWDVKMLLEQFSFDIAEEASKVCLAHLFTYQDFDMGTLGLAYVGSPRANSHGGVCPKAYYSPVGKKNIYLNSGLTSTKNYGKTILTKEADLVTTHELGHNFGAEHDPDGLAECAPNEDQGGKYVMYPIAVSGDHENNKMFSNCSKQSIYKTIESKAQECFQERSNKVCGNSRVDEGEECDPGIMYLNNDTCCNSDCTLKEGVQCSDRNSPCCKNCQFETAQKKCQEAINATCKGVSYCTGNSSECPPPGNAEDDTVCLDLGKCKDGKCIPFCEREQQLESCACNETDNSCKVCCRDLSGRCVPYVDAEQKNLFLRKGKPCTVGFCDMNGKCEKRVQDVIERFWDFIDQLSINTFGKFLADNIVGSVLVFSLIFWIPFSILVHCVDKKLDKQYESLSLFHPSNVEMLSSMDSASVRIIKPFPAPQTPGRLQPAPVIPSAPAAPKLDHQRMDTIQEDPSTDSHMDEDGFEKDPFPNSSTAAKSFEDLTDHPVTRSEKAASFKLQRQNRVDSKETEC
FGF22 binding – binders of recombinant human FGF22 by thermal shift | Q9HCT0 | AID 651658 | 340,000 tested, 1.5% active | SYPRO orange fluorescence; percent of sucrose octasulfate shift, DMSO zero | activity (Tm shift, normalised), % at 9.99 µM;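 active = mean Tm shift, scaled 0 neutral to 100 positive control, at about 1.3% or above, every replicate too, limit read from the data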
An asterisk follows results filed as active; x = no result given.

SMILES	rRNA inh HTS	ADAM10 inh	proKLK7 act	ADAM17 inh	FGF22 binding
O=C1CSCN1c1ccc(Cl)c(Cl)c1	-8	0	0	2	43*
O=C(Nc1cccc(Cl)c1)c1ccc(S(=O)(=O)NCC2CCCO2)cc1 (stereo unspecified)	-21*	13	0	1	0
C/C(=N\NC(=O)c1cccnc1)c1cccc([N+](=O)[O-])c1	15	-1	0	-3	43*
C[C@H](CO)N1C[C@H](C)[C@@H](CN(C)C(=O)C2CC2)Oc2cc(C#CCN(C)C)ccc2S1(=O)=O	9	x	x	x	x
Cc1cc(C)c(O)c(-c2cc(C(=O)Nc3cccnc3)[nH]n2)c1	-33*	5	-1	2	0
COc1cc(OC)cc(C(=O)Nc2cccc(NC(=O)c3cccs3)c2)c1	-7	-1	1	2	0
CO[C@H]1CN(C)C(=O)c2cc(NC(=O)C3CCC3)ccc2OC[C@H](C)N(Cc2ccccn2)C[C@@H]1C	0	x	x	x	0
Cc1nnc(SCC2=C(C(=O)O)N3C(=O)C(NC(=O)Cn4ncc(Cl)c4C)C3SC2)s1 (stereo unspecified)	16	-3	0	-5	43*
CC12CCC(=O)C=C1CCC1C2CCC2(C)C(c3csc(N)n3)CCC12 (stereo unspecified)	-38	24*	0	1	-1
CCOc1ccc(NC(=S)NNC(=O)c2ccc(Br)cc2)cc1	-15*	4	0	7	1
CNc1nc(Cl)nc2c1ncn2-c1ccccc1	6	0	-1	-2	0
CCCc1[nH]n(-c2nc3ccccc3s2)c(=O)c1C=NCCCN(CC)CC	-22*	-1	0	-2	1
COc1ccc2c3c([nH]c2c1)[C@H](CO)N(Cc1ccccc1OC)CC31CN(S(C)(=O)=O)C1	0	x	x	x	x
CCC(=O)N1[C@H](CO)[C@@H](c2ccccc2)C12CN(C(=O)c1ccc(F)cc1)C2	4	x	x	x	0
Cc1cc(CNC(=O)c2cc(Br)ccc2Cl)nn1C	x	7	-1	0	x
Cc1cc(NCCN2CCOCC2)c2ccc3ccccc3c2n1	6	-1	0	-5	43*
c1ccc(NC2=Nc3cccc4cccc2c34)cc1	-50	-7	0	-1	0
CC(=O)N(C)C[C@@H]1Oc2c(NC(=O)NC(C)C)cccc2C(=O)N(C)C[C@@H]1C	0	x	x	x	x
COc1ccccc1C=NNC(=O)c1ccncc1	13	1	1	1	x
Cc1ccc(S(=O)(=O)N[C@@H]2C=C[C@H](CC(=O)NCCCN(C)C)O[C@@H]2CO)cc1	2	x	x	x	0
COc1ccc(N2CCN(C(=O)c3ccc(Br)cc3)CC2)c([N+](=O)[O-])c1	-24*	8	0	2	41
NC(=O)CSCc1c(Cl)cccc1Cl	8	-7	1	-2	0
Cc1nc(-c2cccc(NC(=O)c3cccs3)c2)cs1	x	4	0	-1	x
O=C(COc1ccc2c(c1)C(=O)CC1(CCCCC1)O2)NCc1ccccc1	x	-337	-10	-79	x
CC(C)CC(=O)N1CCN(S(=O)(=O)c2ccc(Cl)cc2)CC1	6	4	0	-1	43*
SMILES	rRNA inh HTS	ADAM10 inh	proKLK7 act	ADAM17 inh	FGF22 binding
C=CCn1c(SCC(=O)NC23CC4CC(CC(C4)C2)C3)nc2cc(C(=O)O)ccc2c1=O	-23*	-5	0	-4	0
C[C@H](CO)N1C[C@H](C)[C@@H](CN(C)Cc2ccc(C(=O)O)cc2)Oc2c(NC(=O)CCC(F)(F)F)cccc2C1=O	-2	x	x	x	x
CCN(CC)C(=O)[C@H]1C[C@H](CC(=O)NCC23CC4CC(CC(C4)C2)C3)C(=O)N2CCc3c([nH]c4cc(-c5ccco5)ccc34)[C@]12C	10	-107	-7	-30	0
COc1cc2c(cc1NC(=O)C(C)Sc1cccc[n+]1[O-])oc1ccccc12 (stereo unspecified)	-33*	0	0	-2	0
Cc1ccccc1S(=O)(=O)N1C[C@H]2CON(C)[C@H]2C[C@H]1c1cccc(N2CCOCC2)c1	-3	-4	0	-3	0
C[C@@H]1CCCCO[C@H](CN(C)Cc2ccc(C(=O)O)cc2)[C@H](C)CN([C@@H](C)CO)C(=O)c2cc(NS(=O)(=O)c3cn(C)cn3)ccc2O1	3	x	x	x	1.3*
COc1ccccc1CCc1nnc(CCC(=O)N(C)Cc2cccc3cnccc23)o1	2	-4	0	-2	44*
CCOC(=O)C1CCN(C2=NC(=O)/C(=C/c3ccc(OC)c(OC)c3)S2)CC1	-30*	-20	0	-4	0
COCC(=O)N(C)C[C@@H]1Oc2ncc(-c3ccc(C#N)cc3)cc2C(=O)N([C@H](C)CO)C[C@H]1C	-1	x	x	x	0
CCCN1CNC(=S)N(c2ccccc2C)C1	11	-4	-1	1	43*
O=C(Nc1nc(-c2ccccn2)cs1)c1ccc2c(c1)OCCO2	-7	-13	0	-1	0
COc1cccc(NC(=S)/C(=C(\[O-])c2ccc([N+](=O)[O-])cc2)[n+]2ccccc2)c1	1	-8	0	-4	43*
Cc1cccc(N2CCN(C(=O)CNC(=O)c3cccc([N+](=O)[O-])c3)CC2)c1C	-19*	1	0	-4	0
Cc1noc(C)c1S(=O)(=O)Nc1ccc2c(c1)C(=O)N([C@H](C)CO)C[C@H](C)[C@H](CN(C)Cc1ccc(C(=O)O)cc1)OCCCC[C@@H](C)O2	1	x	x	x	1.4*
CC1=C(C(=O)Nc2cccc([N+](=O)[O-])c2)C2(CCC(C)CC2)OC1=O (stereo unspecified)	x	16	-1	3	44*
O=C(COC(=O)C1CCCN1C(=O)C12CC3CC(CC(C3)C1)C2)c1ccc(Br)cc1 (stereo unspecified)	10	4	0	-2	44*
COC(c1ccccc1)c1nnc(CCC(=O)N2CCCCCCC2)o1 (stereo unspecified)	15	-8	0	1	44*
CC1C(=O)Nc2ccccc2N1C(=O)c1ccc(Cl)c(Cl)c1 (stereo unspecified)	-27*	-4	0	-5	0
Cc1ccc(S(=O)(=O)N(C)c2ccc(C)c([N+](=O)[O-])c2)cc1	-23	4	-1	2	43*
C[C@H]1CN([C@@H](C)CO)C(=O)c2cc(-c3cccc(F)c3)cnc2O[C@H]1CN(C)Cc1cccc(F)c1	1	x	x	x	x
N=c1c2c(n(Cc3cccc(Cl)c3)c3c1CCC3)CCCC2	-52*	-6	0	0	0
Cc1cccc(C)c1NC(=O)CNC(=O)C(C)NC(C)c1ccccc1Br (stereo unspecified)	x	-13	0	-3	0
O=C(Nc1nc(-c2ccc3c(c2)OCCO3)cs1)C1CCCC1	-34*	0	-1	-3	0
COc1cc(OC)c(OC)cc1/C=N/NC(=O)c1ccc(=O)n(C)c1	x	-28	0	-5	x
COC(=O)c1c(NC(=O)COC(=O)c2ccccn2)sc(C)c1C	1	-6	0	-5	0
CCOC(=O)c1cc(C)n(-c2ccc(Cl)cc2)c1C	-23*	-1	1	0	0
Clc1cccc(CN2CCN(Cc3nc(CCc4ccccc4)no3)CC2)c1	-32*	11	0	-1	0
